Out of some 96,000 compounds screened, about 1,200 (1.2%) were called active. Rule as the data show it: active = activation fold above about 2; inactive = the rest. Shown is part of a subset that was picked to be rich in actives.
The molecules below were run against Alkaline phosphatase, placental type (Homo sapiens) (UniProt P05187) (assay: PLAP enzyme activators, biochemical, luminescence, HTS (AID 696)). Settings: purified PLAP enzyme, luminescent substrate read-out; at 20 µM; stronger effect = higher value.
Chain of Alkaline phosphatase, placental type (Homo sapiens) (P05187 whole entry, looked up): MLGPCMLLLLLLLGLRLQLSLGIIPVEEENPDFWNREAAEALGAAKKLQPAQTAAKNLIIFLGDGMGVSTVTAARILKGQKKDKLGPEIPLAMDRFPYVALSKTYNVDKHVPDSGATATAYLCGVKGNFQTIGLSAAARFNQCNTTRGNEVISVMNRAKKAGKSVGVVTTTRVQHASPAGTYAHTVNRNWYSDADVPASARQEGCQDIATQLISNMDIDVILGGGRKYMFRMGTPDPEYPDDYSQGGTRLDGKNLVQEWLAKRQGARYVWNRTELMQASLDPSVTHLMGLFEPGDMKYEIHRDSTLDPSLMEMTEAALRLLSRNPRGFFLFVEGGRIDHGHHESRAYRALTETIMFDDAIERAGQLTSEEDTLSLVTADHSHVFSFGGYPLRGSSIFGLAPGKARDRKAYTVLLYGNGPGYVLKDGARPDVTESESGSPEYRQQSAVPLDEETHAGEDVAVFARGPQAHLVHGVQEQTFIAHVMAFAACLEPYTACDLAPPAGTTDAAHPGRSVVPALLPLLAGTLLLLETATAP
With `C/C(=N\NC(=O)Cc1ccc(Cl)cc1)c1ccccn1` the activation fold was 1.8 (inactive).
For `Cc1occc1C(=O)Nc1nnc(-c2ccncc2)s1`, the activation fold was 1 (inactive).
For `Cc1[nH]c(=O)c(C(=O)/C=C/c2ccccc2)c2c1CCCC2`, the activation fold was 1.2 (inactive).
`CCOC(=O)c1c(NC(=O)CCCN2CCOCC2)sc2c1CC(C)(C)OC2` was tested, and the activation fold was 1.5 (inactive).
`COc1ccc(C(=O)NC(=S)NNC(=O)CCc2ccccc2)cc1` was tested, and the activation fold was 1 (inactive).
With `Cn1c(-c2sc3cc(C(F)(F)F)cnc3c2-c2ccccc2)n[nH]c1=S` the activation fold was 2.6 (active).
`Cc1nc2nc(C)c(CCC(=O)N3CCN(c4ccccc4)CC3)c(C)n2n1` was tested, and the activation fold was 0.8 (inactive).
With `Cc1cccc(NC(=S)Nc2ccc(Br)cc2)c1` the activation fold was 1.2 (inactive).
With `COc1c(F)c(F)c(C(=O)O)c(Nc2ccccc2C)c1F` the activation fold was 1 (inactive).
With `Cc1occc1C(=O)Nc1nnc(C2CCCCC2)s1` the activation fold was 1 (inactive).
`CC(Oc1ccc2ccccc2c1)C(=O)NNC(=S)NC(=O)c1ccco1` (stereo not drawn) was tested, and the activation fold was 2.6 (active).
For `Cc1ccc(C(=O)Nc2c(C#N)c(C)c(C)n2Cc2ccccc2)cc1`, the activation fold was 0.9 (inactive).
In the case of `COc1ccc(NC(C)=O)cc1NC(=O)CN1CCN(c2ccccn2)CC1`, the activation fold is reported as 1 (inactive).
In the case of `CC(=O)c1sc(NC(=O)c2cccc3ccccc23)nc1C`, the activation fold is reported as 1 (inactive).
`COc1ccc(C(=O)c2c(C)oc3cc([N+](=O)[O-])c(O)c([N+](=O)[O-])c23)cc1` was tested, and the activation fold was 0.9 (inactive).
For `NC(CSC12CC3CC(CC(C3)C1)C2)C(=O)O` (stereo not drawn), the activation fold was 2 (active).
`CCOC(=O)c1sc(NC(=O)CSc2nnc(-c3ccco3)o2)c(C(=O)OCC)c1C` was tested, and the activation fold was 1 (inactive).
`CCCc1ccc(OCC(=O)NNC(=S)NC(=O)c2ccco2)cc1` was tested, and the activation fold was 1.2 (inactive).
`COc1ccccc1Nc1nc(N)nc(CN(C)C2CCCCC2)n1` was tested, and the activation fold was 1.3 (inactive).
For `COC(=O)C(C)n1cnc2c(nnn2-c2cccc(Cl)c2)c1=O` (stereo not drawn), the activation fold was 0.9 (inactive).
With `CN(C)C(CNC(=O)CCCOc1ccccc1)c1ccco1` (stereo not drawn) the activation fold was 2 (active).
`Oc1c(C(c2ccco2)N2CCC3(CC2)OCCO3)sc2ncnn12` (stereo not drawn) was tested, and the activation fold was 1.7 (inactive).
In the case of `CCOC(=O)N1CCN(C(c2cccnc2)c2ccc3cccnc3c2O)CC1` (stereo not drawn), the activation fold is reported as 2.2 (active).
`c1ccc(CCc2nc(-c3ccncc3)no2)cc1` was tested, and the activation fold was 0.9 (inactive).
For `CCCCCCNCCn1cnc2c(N)ncnc21`, the activation fold was 0.9 (inactive).
`CCC(O)CNc1nc(-n2nc(C)cc2C)nc2sc3c(c12)CC(C)(C)OC3` (stereo not drawn) was tested, and the activation fold was 1 (inactive).
In the case of `Cc1c(C(=O)N2CCOCC2)[nH]c2ccc(OCc3ccccc3)cc12`, the activation fold is reported as 2 (active).
In the case of `O=C(CSCc1ccccc1)N1CCc2ccccc21`, the activation fold is reported as 0.7 (inactive).
For `Cc1ccc(-c2cnc(NC(=O)CCC(=O)N(C)Cc3ccccc3)n2C)cc1`, the activation fold was 1.5 (inactive).
For `COc1ccc(NC(=O)C(CC(C)C)NS(=O)(=O)c2ccc3c(c2)CCN3C(C)=O)cc1OC` (stereo not drawn), the activation fold was 0.8 (inactive).
With `CC1(C)CC(=O)C2=C(C1)N=C1SCCC(=O)N1C2c1ccc(C(F)(F)F)cc1` (stereo not drawn) the activation fold was 1.2 (inactive).
`CC(C)NS(=O)(=O)c1ccc(OCC(=O)Nc2ccc3c(c2)OCCO3)cc1` was tested, and the activation fold was 0.7 (inactive).
`O=C(OCC(=O)c1cccs1)C1=COCCO1` was tested, and the activation fold was 0.9 (inactive).
`Cc1cccc(N2C(=O)c3cccnc3C2=O)c1` was tested, and the activation fold was 1 (inactive).
In the case of `COc1ccc(S(=O)(=O)Nc2ccc3oc(C)c(C(C)=O)c3c2)cc1`, the activation fold is reported as 1.3 (inactive).
In the case of `CCCCC(=O)N/N=C(\C)CC(=O)Nc1cc(Cl)ccc1OC`, the activation fold is reported as 0.9 (inactive).
For `O=C(CN1CCN(c2ccccn2)CC1)NC1CCCCC1`, the activation fold was 1.1 (inactive).
`O=C(COC(=O)c1n[nH]c2ccccc12)NCc1ccccc1` was tested, and the activation fold was 2.2 (active).
For `CCOc1ccc(C(CCc2ccccc2)NC(=O)c2ccc(OC)c(OC)c2)cc1OCC` (stereo not drawn), the activation fold was 2.2 (active).
For `O=C(CCCOc1ccccc1)NCc1ccco1`, the activation fold was 1.1 (inactive).
`Cc1noc(C)c1C(=O)N(CC(=O)NC1CCCC1)Cc1ccccc1F` was tested, and the activation fold was 1 (inactive).
`Cc1sc(NC(=S)NC(=O)c2cccs2)nc1-c1ccc(CC(C)C)cc1` was tested, and the activation fold was 1.5 (inactive).
With `CCN(C(=O)CSc1ncn[nH]1)c1cccc2ccccc12` the activation fold was 2.3 (active).
With `COC(=O)c1ccc(CSc2nnc(NC(C)C)s2)cc1` the activation fold was 0.9 (inactive).
`COc1ccccc1NS(=O)(=O)N(C)C` was tested, and the activation fold was 0.8 (inactive).
`CCN(CC)S(=O)(=O)c1ccc2nc(COC(=O)c3n[nH]c4ccccc34)[nH]c2c1` was tested, and the activation fold was 1.8 (inactive).
In the case of `CC1CC(C)CN(C/C=C/c2ccccc2[N+](=O)[O-])C1` (stereo not drawn), the activation fold is reported as 1.2 (inactive).
For `CC(C)NC(=O)NC(=O)COC(=O)c1ccc(NC(=O)CC#N)cc1`, the activation fold was 1.4 (inactive).
With `OC(COc1cccc(OCC(O)CN2CCCC2)c1)CN1CCCC1` (stereo not drawn) the activation fold was 1.2 (inactive).
In the case of `Cc1ccc(-n2nc3ccc(NC(=O)/C=C/c4ccco4)cc3n2)cc1C`, the activation fold is reported as 0.9 (inactive).
With `CCOc1ccc2nc(NCCNS(=O)(=O)c3ccccc3)c(C#N)cc2c1` the activation fold was 1 (inactive).
For `Cc1cc(/C=C2/SC(=O)N(CC(=O)OC(C)C)C2=O)c(C)n1C`, the activation fold was 1 (inactive).
For `CCOC(=O)C1=C(CNC2CCCCC2)NC(=O)NC1c1cc(C)ccc1C` (stereo not drawn), the activation fold was 1.1 (inactive).
For `COCCCNCC(=O)Nc1sc(C)c(C)c1C(=O)OC`, the activation fold was 2.2 (active).
For `COc1ccc(C(=O)NNC(=O)c2cnccn2)cc1[N+](=O)[O-]`, the activation fold was 2.8 (active).
In the case of `O=C1C2C3C=CC(C4CC34)C2C(=O)N1/N=C/c1ccc(-c2ccccc2[N+](=O)[O-])o1` (stereo not drawn), the activation fold is reported as 0.9 (inactive).
For `Cc1cccc(N2C(=O)C3C(c4ccccc4)OC4(C(=O)c5ccccc5C4=O)C3C2=O)c1` (stereo not drawn), the activation fold was 1.2 (inactive).
For `CCOc1cccc(C(=O)Nc2cnn(Cc3ccccc3)c2)c1`, the activation fold was 0.7 (inactive).
In the case of `Cc1ccc(S(=O)(=O)NCCSC(C)(C)C)cc1`, the activation fold is reported as 0.9 (inactive).
`N#Cc1cc([N+](=O)[O-])ccc1Oc1cccc(/C=N/NC(=O)c2ccc(Cl)cc2)c1` was tested, and the activation fold was 1.1 (inactive).
For `CN1CCN(S(=O)(=O)c2ccc3[nH]cc(C(=O)O)c(=O)c3c2)CC1`, the activation fold was 1.1 (inactive).
For `O=C(CN1C(=O)COc2ccccc21)NCCN1CCc2ccccc2C1`, the activation fold was 1.3 (inactive).
In the case of `CC1CC(c2ccccc2)n2nc(NC(=O)c3cccs3)nc2N1` (stereo not drawn), the activation fold is reported as 2.1 (active).
For `CCCc1nnc(NC(=O)c2cccs2)s1`, the activation fold was 0.9 (inactive).
In the case of `O=C(O)CSCNC(=O)CC12CC3CC(CC(C3)C1)C2`, the activation fold is reported as 1.2 (inactive).
`CCNC(=S)NNC(=O)Cc1ccccc1` was tested, and the activation fold was 1.3 (inactive).
For `COc1ccc(Cl)cc1NC(=O)c1oc(C)nc1C`, the activation fold was 1.4 (inactive).
For `COc1ccc(NC(C)=O)cc1NC(=O)CN1CCN(C2c3ccccc3-c3ccccc32)CC1`, the activation fold was 2.8 (active).
For `Cc1[nH][nH]c(=O)c1N=Nc1ccccc1`, the activation fold was 1.1 (inactive).
In the case of `Oc1c(C(c2cccs2)N2CCN(c3ccc(F)cc3)CC2)sc2ncnn12` (stereo not drawn), the activation fold is reported as 2 (active).
In the case of `Oc1c(C(c2ccccn2)N2CCOCC2)ccc2cccnc12` (stereo not drawn), the activation fold is reported as 2.2 (active).
For `O=C(CN1C(=O)CC(c2ccccc2)=Nc2ccccc21)NC1CCCCC1`, the activation fold was 1 (inactive).
In the case of `COC(=O)c1ccc(C(=O)Nc2cc(Cl)ccc2Cl)cc1NC(=O)c1ccccc1C`, the activation fold is reported as 1 (inactive).
`c1ccc2c(C[n+]3csc4ccccc43)cccc2c1` was tested, and the activation fold was 1.1 (inactive).
With `COc1ccc(C(=O)NC(=S)Nc2ccccc2N2CCN(S(C)(=O)=O)CC2)cc1OC` the activation fold was 1 (inactive).
In the case of `CCOc1ccc2nc(N3CCCN(C(=O)Nc4ccccc4C)CC3)c(C#N)cc2c1`, the activation fold is reported as 2 (active).
With `COc1ccc2nc(N3CCCC(O)C3)c(C#N)cc2c1` (stereo not drawn) the activation fold was 1.8 (inactive).
In the case of `CC(C)c1ccc(Nc2ncccc2C#N)cc1`, the activation fold is reported as 0.9 (inactive).
In the case of `CN1/C(=C\C(=O)c2oc3ccccc3c2N)C(C)(C)c2ccccc21`, the activation fold is reported as 1 (inactive).
For `Cc1cccc(N(CC(=O)N=Nc2c(O)[nH]c3ccccc23)S(C)(=O)=O)c1C`, the activation fold was 1.9 (inactive).
For `Clc1ccc(-c2nnc(-c3ccccc3)nc2N2CCSCC2)cc1`, the activation fold was 1.4 (inactive).
With `Cc1cc(C(F)(F)F)n2ncc(-c3ccccc3)c2n1` the activation fold was 0.9 (inactive).
For `CC1=NN(C(=O)c2ccccc2Br)C(O)(c2cccnc2)C1` (stereo not drawn), the activation fold was 1.4 (inactive).
`COc1ccc(CCNC(=O)COC(=O)c2ccc[nH]c2=O)cc1` was tested, and the activation fold was 1 (inactive).
`Cc1csc(OCC(=O)Nc2ccc(C)c(C)c2)n1` was tested, and the activation fold was 1.2 (inactive).
`O=C(CN1C(=O)C2C3C=CC(C3)C2C1=O)NCCc1ccccc1Cl` (stereo not drawn) was tested, and the activation fold was 0.9 (inactive).
For `CC(C)NC(=O)c1ccc(Sc2ccccc2)c([N+](=O)[O-])c1`, the activation fold was 1.2 (inactive).
`O=C(Nc1ncccn1)c1cccs1` was tested, and the activation fold was 0.9 (inactive).
For `Cc1[nH][nH]c(=O)c1C(c1ccc(-c2ccc(Cl)cc2)o1)c1c(C)[nH][nH]c1=O`, the activation fold was 2.2 (active).
In the case of `CC(C)(C)N1CC(c2nc3ccccc3n2Cc2ccc(F)cc2)CC1=O` (stereo not drawn), the activation fold is reported as 1.1 (inactive).
For `CCOC(=O)Cc1csc(NC(NC(=O)OCC)(C(F)(F)F)C(F)(F)F)n1`, the activation fold was 0.9 (inactive).
For `CCCOc1ccc(C2NC(=O)NC(c3ccccc3)=C2C(C)=O)cc1OCC` (stereo not drawn), the activation fold was 0.9 (inactive).
For `COc1ccc(OC)c(NC(=O)CN2CCN(C(=O)c3ccco3)CC2)c1`, the activation fold was 1.2 (inactive).
In the case of `CCN(CC)S(=O)(=O)c1ccc2nc(CSc3nnnn3-c3ccc(O)cc3)[nH]c2c1`, the activation fold is reported as 2.7 (active).
For `CC(Oc1ccc(F)cc1F)C(=O)/C=C/N(C)C` (stereo not drawn), the activation fold was 1.2 (inactive).
`COc1ccc(CNC(=O)CCn2cccc2)cc1` was tested, and the activation fold was 1 (inactive).
`COc1ccc2c(CC(=O)Nc3nnc(C4CC4)s3)coc2c1` was tested, and the activation fold was 0.9 (inactive).
For `COC(=O)c1[nH]c2ccc(Br)cc2c1NC(=O)Oc1ccccc1`, the activation fold was 1.1 (inactive).

From PubChem BioAssay AID696 (Sanford-Burnham Center for Chemical Genomics, 2007)
